Test results reported in the supplement of paper PMC11732987, “Enantioselective OTUD7B fragment discovery through chemoproteomics screening and high-throughput optimisation” (Communications Chemistry, 2025).

What was measured:
Experiment in all cases: log2 ratio of Biotin-Ahx-Ub-VS probe labelling (fragment/DMSO); higher = less target engagement (more negative = stronger competition), active = hit call of the paper (q ≤ 0.05, log2 ratio ≤ -1)
Conditions in all cases: compound concentration: 200 uM; treatment time: 3 h
ALG13 = molecular target: T1, ALG13 (UniProt Q9NP73)
T1 sequence (whole entry): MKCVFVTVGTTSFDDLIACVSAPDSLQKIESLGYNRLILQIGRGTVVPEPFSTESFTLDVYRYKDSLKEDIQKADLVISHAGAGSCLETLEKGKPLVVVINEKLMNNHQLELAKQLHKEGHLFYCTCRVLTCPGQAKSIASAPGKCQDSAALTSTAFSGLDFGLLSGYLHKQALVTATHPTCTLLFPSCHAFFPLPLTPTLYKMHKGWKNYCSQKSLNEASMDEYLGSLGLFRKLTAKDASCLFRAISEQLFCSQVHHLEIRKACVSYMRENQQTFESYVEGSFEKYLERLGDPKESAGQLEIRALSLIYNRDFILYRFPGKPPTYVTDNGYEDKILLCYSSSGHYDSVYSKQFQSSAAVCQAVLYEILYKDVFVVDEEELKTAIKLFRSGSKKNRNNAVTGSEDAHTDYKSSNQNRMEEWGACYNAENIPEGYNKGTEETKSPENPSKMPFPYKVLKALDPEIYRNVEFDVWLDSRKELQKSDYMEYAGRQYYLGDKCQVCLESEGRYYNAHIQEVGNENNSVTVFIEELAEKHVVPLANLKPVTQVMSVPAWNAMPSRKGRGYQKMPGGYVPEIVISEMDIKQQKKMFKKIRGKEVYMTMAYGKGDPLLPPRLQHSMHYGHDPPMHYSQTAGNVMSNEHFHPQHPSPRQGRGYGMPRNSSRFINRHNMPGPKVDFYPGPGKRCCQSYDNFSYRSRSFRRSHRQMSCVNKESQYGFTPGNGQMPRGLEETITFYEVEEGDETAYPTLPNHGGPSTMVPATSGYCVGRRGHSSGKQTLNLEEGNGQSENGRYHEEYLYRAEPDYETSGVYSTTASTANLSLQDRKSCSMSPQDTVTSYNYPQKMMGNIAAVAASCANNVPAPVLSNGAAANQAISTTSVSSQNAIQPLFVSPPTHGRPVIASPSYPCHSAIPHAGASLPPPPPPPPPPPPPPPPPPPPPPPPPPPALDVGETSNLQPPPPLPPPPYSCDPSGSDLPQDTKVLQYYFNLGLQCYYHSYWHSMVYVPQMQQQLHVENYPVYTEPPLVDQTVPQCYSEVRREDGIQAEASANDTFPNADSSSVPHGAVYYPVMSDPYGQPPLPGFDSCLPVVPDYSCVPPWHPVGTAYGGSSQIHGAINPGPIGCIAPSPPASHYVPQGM
How it was run: (§1)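 Lysate from HEK293T cells, 495 µg per sample in Tris/CHAPS/IGEPAL buffer with protease inhibitors, was treated for 3 h in triplicate with fragment at 200 µM or vehicle. Biotin-Ahx-Ub-VS was next added at 0.5 µM final for 1 h. The labelled DUBs were enriched with NeutrAvidin, digested with LysC and trypsin, and run by diaPASEF LC-MS/MS, with values given as average log2 fragment/vehicle ratios by unpaired t-test on global-median-normalised Spectronaut quantities of proteins with ≥2 unique peptides.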

ATXN3 = ATXN3 (UniProt P54252)
Chain of ATXN3 (P54252 whole entry): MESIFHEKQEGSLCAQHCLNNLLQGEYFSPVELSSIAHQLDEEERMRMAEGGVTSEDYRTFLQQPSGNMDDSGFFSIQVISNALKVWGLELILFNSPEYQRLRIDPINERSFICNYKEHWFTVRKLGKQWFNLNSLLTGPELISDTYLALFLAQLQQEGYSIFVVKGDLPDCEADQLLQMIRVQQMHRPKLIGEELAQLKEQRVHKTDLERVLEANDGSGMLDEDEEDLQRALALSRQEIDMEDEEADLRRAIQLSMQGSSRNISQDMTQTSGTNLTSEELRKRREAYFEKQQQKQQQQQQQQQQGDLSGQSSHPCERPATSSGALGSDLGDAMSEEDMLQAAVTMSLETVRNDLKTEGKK
How it was run: as §1

BAP1 = molecular target: T2, BAP1 (UniProt Q92560)
T2 sequence (whole entry): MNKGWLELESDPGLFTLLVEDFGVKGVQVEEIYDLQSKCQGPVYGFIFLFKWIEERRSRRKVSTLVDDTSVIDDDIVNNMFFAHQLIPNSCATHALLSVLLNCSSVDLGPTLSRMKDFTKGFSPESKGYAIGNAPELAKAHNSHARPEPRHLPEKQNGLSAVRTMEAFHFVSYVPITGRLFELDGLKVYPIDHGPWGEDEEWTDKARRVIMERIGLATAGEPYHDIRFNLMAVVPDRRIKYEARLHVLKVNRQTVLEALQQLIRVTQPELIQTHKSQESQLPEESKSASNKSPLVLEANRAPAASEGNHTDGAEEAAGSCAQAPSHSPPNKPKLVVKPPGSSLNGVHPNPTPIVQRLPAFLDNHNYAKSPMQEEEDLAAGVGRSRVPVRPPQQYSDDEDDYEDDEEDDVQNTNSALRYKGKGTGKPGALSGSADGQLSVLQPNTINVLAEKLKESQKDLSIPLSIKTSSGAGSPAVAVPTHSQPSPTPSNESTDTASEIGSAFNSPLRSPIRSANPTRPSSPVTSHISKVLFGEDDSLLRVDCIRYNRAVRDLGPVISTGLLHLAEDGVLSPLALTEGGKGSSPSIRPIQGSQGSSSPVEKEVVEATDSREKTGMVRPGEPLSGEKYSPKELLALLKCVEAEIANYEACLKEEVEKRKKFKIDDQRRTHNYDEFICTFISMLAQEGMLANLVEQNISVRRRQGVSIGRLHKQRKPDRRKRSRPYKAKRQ
How it was run: as §1

EIF3F = EIF3F (UniProt O00303)
Chain of EIF3F (O00303 whole entry): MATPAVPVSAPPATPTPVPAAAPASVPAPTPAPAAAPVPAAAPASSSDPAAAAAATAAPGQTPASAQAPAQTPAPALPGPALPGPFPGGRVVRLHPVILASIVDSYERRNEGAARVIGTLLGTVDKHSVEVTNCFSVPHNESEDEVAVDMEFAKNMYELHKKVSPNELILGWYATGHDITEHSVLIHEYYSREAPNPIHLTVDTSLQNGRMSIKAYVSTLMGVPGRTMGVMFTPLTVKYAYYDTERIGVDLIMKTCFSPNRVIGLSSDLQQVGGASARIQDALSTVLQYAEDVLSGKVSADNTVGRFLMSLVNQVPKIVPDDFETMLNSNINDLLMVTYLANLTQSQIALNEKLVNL
How it was run: as §1

EIF3H = EIF3H (UniProt O15372)
Chain of EIF3H (O15372 whole entry): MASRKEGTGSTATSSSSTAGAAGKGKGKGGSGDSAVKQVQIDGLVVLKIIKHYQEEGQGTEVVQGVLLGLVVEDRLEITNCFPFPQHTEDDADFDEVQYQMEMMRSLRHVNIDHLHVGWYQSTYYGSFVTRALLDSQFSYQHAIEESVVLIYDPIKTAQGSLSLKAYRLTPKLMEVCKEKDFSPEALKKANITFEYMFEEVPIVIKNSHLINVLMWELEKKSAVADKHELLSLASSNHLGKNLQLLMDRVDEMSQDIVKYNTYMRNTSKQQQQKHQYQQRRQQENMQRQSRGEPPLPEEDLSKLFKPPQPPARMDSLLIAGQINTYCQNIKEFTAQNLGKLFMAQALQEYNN
How it was run: as §1

FAM105A = molecular target: T3, FAM105A (UniProt Q9NUU6)
T3 sequence (whole entry): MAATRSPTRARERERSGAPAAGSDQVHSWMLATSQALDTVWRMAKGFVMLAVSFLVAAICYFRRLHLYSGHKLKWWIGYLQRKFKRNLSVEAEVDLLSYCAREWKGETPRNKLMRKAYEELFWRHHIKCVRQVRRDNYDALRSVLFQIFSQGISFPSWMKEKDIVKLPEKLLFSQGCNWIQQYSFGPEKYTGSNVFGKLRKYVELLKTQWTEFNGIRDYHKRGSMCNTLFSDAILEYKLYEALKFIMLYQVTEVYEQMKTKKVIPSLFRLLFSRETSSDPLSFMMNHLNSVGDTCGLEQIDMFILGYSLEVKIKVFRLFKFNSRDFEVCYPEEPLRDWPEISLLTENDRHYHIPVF
How it was run: as §1

OTUB1 = OTUB1 (UniProt Q96FW1)
Chain of OTUB1 (Q96FW1 whole entry): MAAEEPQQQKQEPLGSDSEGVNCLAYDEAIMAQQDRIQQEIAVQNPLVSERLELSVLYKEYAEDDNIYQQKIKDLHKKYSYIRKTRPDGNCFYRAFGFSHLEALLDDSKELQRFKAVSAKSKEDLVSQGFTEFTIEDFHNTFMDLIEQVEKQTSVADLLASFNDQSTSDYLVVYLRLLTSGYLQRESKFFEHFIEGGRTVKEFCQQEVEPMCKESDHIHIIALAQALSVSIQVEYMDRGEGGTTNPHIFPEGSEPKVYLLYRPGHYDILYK
How it was run: as §1

OTUD4 = molecular target: T4, OTUD4 (UniProt Q01804)
T4 sequence (whole entry): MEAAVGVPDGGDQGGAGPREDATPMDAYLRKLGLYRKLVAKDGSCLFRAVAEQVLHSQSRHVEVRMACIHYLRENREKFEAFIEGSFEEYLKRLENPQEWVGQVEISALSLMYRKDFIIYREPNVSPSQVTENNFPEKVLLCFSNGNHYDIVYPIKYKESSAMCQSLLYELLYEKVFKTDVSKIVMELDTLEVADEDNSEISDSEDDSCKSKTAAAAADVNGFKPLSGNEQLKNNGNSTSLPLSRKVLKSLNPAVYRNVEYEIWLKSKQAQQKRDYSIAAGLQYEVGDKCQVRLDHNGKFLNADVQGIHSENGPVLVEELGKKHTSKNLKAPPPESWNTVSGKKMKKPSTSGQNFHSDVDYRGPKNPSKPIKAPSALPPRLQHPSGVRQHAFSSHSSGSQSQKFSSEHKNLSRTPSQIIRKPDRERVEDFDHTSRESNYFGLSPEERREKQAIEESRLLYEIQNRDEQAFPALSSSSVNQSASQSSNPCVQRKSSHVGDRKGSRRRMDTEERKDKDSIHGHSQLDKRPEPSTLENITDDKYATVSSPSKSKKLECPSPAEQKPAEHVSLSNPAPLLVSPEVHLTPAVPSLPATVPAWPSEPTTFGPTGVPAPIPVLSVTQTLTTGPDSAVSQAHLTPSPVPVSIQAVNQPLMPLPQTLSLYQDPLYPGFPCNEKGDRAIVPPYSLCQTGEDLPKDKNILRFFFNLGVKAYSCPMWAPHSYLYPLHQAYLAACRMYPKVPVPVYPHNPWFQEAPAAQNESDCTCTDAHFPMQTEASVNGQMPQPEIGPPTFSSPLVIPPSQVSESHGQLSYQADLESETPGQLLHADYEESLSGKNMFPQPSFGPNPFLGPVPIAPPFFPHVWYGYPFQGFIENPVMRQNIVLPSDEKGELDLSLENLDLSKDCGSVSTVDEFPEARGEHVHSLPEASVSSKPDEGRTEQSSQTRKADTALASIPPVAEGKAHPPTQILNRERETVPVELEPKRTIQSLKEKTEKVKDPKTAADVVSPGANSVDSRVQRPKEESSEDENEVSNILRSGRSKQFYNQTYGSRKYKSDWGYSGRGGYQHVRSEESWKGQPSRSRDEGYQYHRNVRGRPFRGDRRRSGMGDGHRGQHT
How it was run: as §1

OTUD5 = molecular target: T5, OTUD5 (UniProt Q96G74)
T5 sequence (whole entry): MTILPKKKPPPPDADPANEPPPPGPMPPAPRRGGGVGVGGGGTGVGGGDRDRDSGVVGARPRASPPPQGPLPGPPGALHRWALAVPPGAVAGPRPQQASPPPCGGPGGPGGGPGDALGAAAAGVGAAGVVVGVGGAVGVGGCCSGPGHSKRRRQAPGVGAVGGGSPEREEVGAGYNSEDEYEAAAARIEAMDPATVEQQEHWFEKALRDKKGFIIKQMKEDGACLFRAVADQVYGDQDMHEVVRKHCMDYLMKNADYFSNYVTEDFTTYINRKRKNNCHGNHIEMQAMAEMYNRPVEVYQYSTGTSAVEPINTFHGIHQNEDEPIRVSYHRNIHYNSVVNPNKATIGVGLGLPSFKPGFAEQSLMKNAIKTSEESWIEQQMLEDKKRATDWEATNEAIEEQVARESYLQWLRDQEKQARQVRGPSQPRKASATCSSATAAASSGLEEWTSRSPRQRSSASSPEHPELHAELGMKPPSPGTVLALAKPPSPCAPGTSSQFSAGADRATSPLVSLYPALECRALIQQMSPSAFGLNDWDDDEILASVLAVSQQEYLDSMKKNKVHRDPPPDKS
How it was run: as §1

Measured: log2 ratio of Biotin-Ahx-Ub-VS probe labelling

CN(C)C(=O)c1ccc(NC(=O)CCl)cc1
inactive: ALG13 -0.115 | ATXN3 -0.241 | EIF3F 0.168 | EIF3H 0.142 | FAM105A 0.105 | OTUB1 0.31 | OTUD4 -0.109 | OTUD5 -0.508
active: BAP1 -3.59
